Assay [1] can be described thus: AP1 Signaling Pathway (AID 357; active means well fitted curve in either direction with a large enough effect, not every such curve was filed as active; further: on the % scale 0 is the no-effect control and ±100 the full control effect). To be noted: ME-180 AP-1-bla reporter, EGF-induced, beta-lactamase ratio, 5 h; at 7.69 µM (top of the series) unless noted. Summed up:
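ME-180 cells with beta-lactamase reporter under AP-1 response element, stimulated with EC50 EGF; compounds tested in titration series, 5 h at 37 °C. CCF4 substrate added 2.5 h at room temperature; 460/530 nm emission ratio gave %activity and AC50.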

The target in assay [2] is Cytochrome P450 1A2 (Homo sapiens) (UniProt P05177). Kind of assay: p450-cyp1a2 (AID 410; calls by dose curve; further: potency means the concentration at half of the fitted maximal effect). Summed up: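 20nM CYP1A2, 100uM Luciferin-ME (=Km), 100mM KPO4; cpd 10 min RT; +NADPH regen, 60 min RT; stop/detect 20 min; luminescence. Normalized to furafylline 57 uM = full inhibition.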
Cytochrome P450 1A2 (Homo sapiens), sequence (P05177 whole entry, looked up): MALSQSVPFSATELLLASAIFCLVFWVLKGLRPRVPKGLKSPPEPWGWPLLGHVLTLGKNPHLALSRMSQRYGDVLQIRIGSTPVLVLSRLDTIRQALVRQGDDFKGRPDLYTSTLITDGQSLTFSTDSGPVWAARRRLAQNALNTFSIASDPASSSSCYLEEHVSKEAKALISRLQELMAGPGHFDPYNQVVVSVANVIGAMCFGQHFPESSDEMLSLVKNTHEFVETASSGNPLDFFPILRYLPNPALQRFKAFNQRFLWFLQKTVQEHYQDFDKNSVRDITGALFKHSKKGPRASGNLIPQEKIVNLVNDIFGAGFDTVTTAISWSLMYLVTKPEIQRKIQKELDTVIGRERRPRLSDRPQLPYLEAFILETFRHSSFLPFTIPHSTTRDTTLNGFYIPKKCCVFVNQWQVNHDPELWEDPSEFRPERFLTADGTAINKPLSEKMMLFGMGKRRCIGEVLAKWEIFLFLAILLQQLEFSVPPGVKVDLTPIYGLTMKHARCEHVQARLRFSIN
A short description of assay [3]: NFAT Signaling Pathway (AID 444; active means well fitted curve in either direction with a large enough effect, not every such curve was filed as active;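 further: carbachol stimulus at about its EC50 of 1 µM final; on the % scale 0 is the no-effect control and ±100 the full control effect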). The following applies: Jurkat NFAT-bla M1, carbachol, beta-lactamase ratio, 5 h; at 7.69 µM (top of the series) unless noted. Summed up:
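Jurkat cells carrying an NFAT-driven β-lactamase reporter and co-transfected muscarinic M1 receptor were treated with compound plus carbachol (1 uM final, an EC50 level) for 5 h at 37 °C. CCF4 loading followed for 1 h at RT; 460/530 nm ratio gave %activity.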

A short description of assay [4]: Stat Signaling Pathway (AID 446; active means well fitted curve in either direction with a large enough effect, not every such curve was filed as active;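 further: ME-180 cervical cancer cells given 40 pM IL-6 alongside compound; SIE-controlled beta-lactamase reporter measured as 460/530 nm FRET emission ratio; on the % scale 0 is the no-effect control and ±100 the full control effect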). To be noted: ME-180 SIE beta-lactamase reporter, IL-6 stimulated, 5 h; at 7.69 µM (top of the series) unless noted. Summed up:
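Overnight-plated ME-180 cells bearing a STAT Inducible Element beta-lactamase reporter; 5 h co-exposure to compound and 40 pM IL-6; values normalized to 300 pM IL-6 and 125 nM JAK inhibitor controls.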

Assay [5] addresses Glucocorticoid receptor (Homo sapiens) (UniProt P04150). Put plainly: GR-GFP Redistribution (AID 450;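 active means compounds whose dose series gives a full or clear partial fitted curve of increased nuclear translocation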; further: potency means the concentration at half of the fitted maximal effect). The following applies: U2OS GR-GFP nuclear translocation, laser cytometry, 2 h.
The target is the same in assay [6]. Kind of assay: GR-EFC Redistribution (AID 451; calls by dose curve; further: potency means the concentration at half of the fitted maximal effect). The following applies: CHO-K1 GR-EFC translocation, beta-gal luminescence, 2 h. Summed up: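 CHO-K1 cells stably expressing nuclear-localized β-gal enzyme acceptor and GR fused C-terminally to the enzyme donor fragment; ligand-driven nuclear translocation restores β-gal by complementation. Compounds titrated up to 46 uM final, 2 h at 37 °C; luminescence read.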

In assay [7] the target is Mitogen-activated protein kinase 10 (Mus musculus) (UniProt Q61831). Put plainly: JNK3 AlphaScreen Assay (AID 530; active means well fitted curve in either direction with a large enough effect, not every such curve was filed as active;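 further: kinase came from lysate of stimulated human HepG2 cells; signal reports phosphorylation of biotinylated GST-cJun 1-79 at Ser73 with 10 µM ATP; on the % scale 0 is the no-effect control and ±100 the full control effect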). Summed up: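 Biotinylated GST-cJun(1-79) served as substrate for JNK3 in HepG2 lysates stimulated with IL-1beta and TNF-alpha. ATP was 10 uM final, pH 7.6. Ser73 phosphorylation was quantified by AlphaScreen (680 nm excitation).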
In assay [8] the target is 3',5'-cyclic-AMP phosphodiesterase 4B (Homo sapiens) (UniProt Q07343). Kind of assay: qHTS Assay for Inhibitors of PDE-IV (AID 607; active means well fitted activation curve with a large enough effect in the main read-out, with a control signal flat, not every such curve was filed as active; further: % of control where 0% means no effect). Summed up:
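Live HEK293 cells with a modified cyclic nucleotide-gated (CNG) channel report intracellular cAMP via membrane-potential dye fluorescence (ex 535/em 590 nm). Endogenous PDE-IV was targeted. Compounds were tested at up to 22.9 uM final; RO 20-1724 100 uM served as control.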
Background: Quantitative high-throughput screening tests each substance at several concentrations.

The nature of assay [9]: qHTS Assay for Lipid Storage Modulators (AID 1519; calls by dose curve). To be noted: Drosophila S3 cells, BODIPY lipid droplet/cell ratio, laser cytometry, cells loaded with oleic acid; for activity change, negative = inhibition: at 57.5 µM (top of the series). Summed up:
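Cells seeded at 5,000 per well were treated with compounds over a concentration series and loaded with oleic acid (400 uM, as added). Lipid droplet fluorescence (488 nm excitation, 500-530 nm channel) was read by laser-scanning cytometry and normalized to 20 uM Triacsin C.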

For assay [10], the target named is Dual specificity protein kinase CLK4 (Homo sapiens) (UniProt Q9HAZ1). Kind of assay: qHTS Assay for Inhibitors of CDC-like Kinase 4 (Kinase-Glo Assay) (AID 1770). Further: on the % scale 0 is the no-effect control and ±100 the full control effect; nearly all actives have a fitted effect of over 65% in size. Summed up: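 Inhibition was judged from remaining ATP, measured by Ultra-Glo luciferase bioluminescence after Clk4 (25 nM) had acted on RS peptide at 1 uM ATP for 4.5 hours, room temperature.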
Dual specificity protein kinase CLK4 (Homo sapiens), sequence (Q9HAZ1 whole entry, looked up): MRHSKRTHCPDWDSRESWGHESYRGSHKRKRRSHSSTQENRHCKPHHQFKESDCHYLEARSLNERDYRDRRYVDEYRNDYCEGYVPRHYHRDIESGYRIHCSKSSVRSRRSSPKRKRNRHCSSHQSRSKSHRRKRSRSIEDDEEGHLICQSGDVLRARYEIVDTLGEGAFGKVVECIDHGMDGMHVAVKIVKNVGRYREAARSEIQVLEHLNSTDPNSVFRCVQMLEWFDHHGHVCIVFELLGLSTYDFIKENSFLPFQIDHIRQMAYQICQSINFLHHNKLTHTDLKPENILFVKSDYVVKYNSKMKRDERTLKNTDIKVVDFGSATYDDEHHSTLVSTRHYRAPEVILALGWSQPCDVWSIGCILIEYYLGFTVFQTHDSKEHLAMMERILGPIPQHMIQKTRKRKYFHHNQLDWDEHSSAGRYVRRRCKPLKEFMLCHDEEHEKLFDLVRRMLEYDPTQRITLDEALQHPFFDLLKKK
The target is the same in assay [11]. Kind of assay: qHTS Assay for Inhibitors of CDC-like Kinase 4 (ADP-Glo Assay) (AID 1771). Further: on the % scale 0 is the no-effect control and ±100 the full control effect; nearly all actives have a fitted effect of over 70% in size. In outline: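 25 nM Clk4, 100 uM RS peptide, 1 uM ATP (final); 2 mM MgCl2, 0.5 mM EGTA, 2.5 mM DTT, 0.01% Triton X-100; 1 hr RT. ADP-Glo readout: ATP depletion 45 min, conversion/luciferase 30 min, luminescence.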
For assay [12] the target is unchanged. Kind of assay: qHTS Assay for Inhibitors of CDC-like Kinase 4 (ADP-FP Assay) (AID 1795).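 Further: recombinant human CLK4 phosphorylating RS repeat peptide at 1 µM ATP; on the % scale 0 is the no-effect control and ±100 the full control effect; nearly all actives have a fitted effect of over 60% in size.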 Summed up: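 Inhibition of ADP formation by 6.25 nM Clk4 is measured using 1 uM ATP and 100 uM RS repeat peptide over one hour. Produced ADP displaces a fluorescent tracer from antibody, lowering polarization.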
In assay [13] the target is Ubiquitin carboxyl-terminal hydrolase 1 (Homo sapiens) (UniProt O94782). Put plainly: Inhibitors of USP1/UAF1: Pilot qHTS (AID 504865).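 Further: rhodamine fluorescence freed from ubiquitin-rhodamine substrate followed over time; top concentration of the series differs between compounds; on the % scale 0 is the no-effect control and ±100 the full control effect; nearly all actives have a fitted effect of over 35% in size.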 Summed up:
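Kinetic fluorescence assay: 1nM USP1/UAF1, 15 min compound preincubation, then 150nM Ub-Rho; 480/540 nm.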

The nature of assay [14]: Counterscreen qHTS for small molecule stabilizers of the endoplasmic reticulum resident proteome: GLuc-NoTag assay (AID 1508627).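 Further: 0% = thapsigargin alone and -100% = DMSO vehicle control.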 In outline:
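Secreted GLuc lacking the SERCaMP modification is measured in SH-SY5Y cells exposed to compound for 19 h and then to thapsigargin (100 nM, 4 h) to deplete ER calcium; hits retested at 11 concentrations, up to 76.6 uM.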
On the technique in general: A counterscreen serves to expose hits that act by an unwanted route or on another target.

Assay [15] in a line: Confirmatory qHTS for small molecule stabilizers of the endoplasmic reticulum resident proteome: Secreted ER Calcium Modulated Protein (SERCaMP) assay (AID 1508628). Further: nearly all actives have a fitted effect of over 40% in size. Further: potency means the concentration at half of the fitted maximal effect. In outline: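 GLuc-SERCaMP-expressing SH-SY5Y cells, pretreated 16 h with compound, are challenged with thapsigargin to empty ER calcium stores; after 4 h, coelenterazine is added directly to the medium and luminescence is imaged.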

The target of assay [16] is Lysosomal acid glucosylceramidase (Homo sapiens) (UniProt P04062). Put plainly: Glucocerebrosidase-p2 (AID 348; in the data active means potency below about 10 µM; further: potency means the concentration at half of the fitted maximal effect). To be noted: purified GBA, blue fluorogenic substrate, 40 min. Summed up: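 Normal human glucocerebrosidase (0.2 nM) with blue fluorogenic substrate (80 uM final) in citrate/phosphate pH 5.9 with 10mM sodium taurocholate, 0.01% tween-20; 40 min RT, NaOH/glycine stop; fluorescence Ex 365/Em 440; AC50 from a titration from 0.6 nM upwards.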
Lysosomal acid glucosylceramidase (Homo sapiens), sequence (P04062 whole entry, looked up): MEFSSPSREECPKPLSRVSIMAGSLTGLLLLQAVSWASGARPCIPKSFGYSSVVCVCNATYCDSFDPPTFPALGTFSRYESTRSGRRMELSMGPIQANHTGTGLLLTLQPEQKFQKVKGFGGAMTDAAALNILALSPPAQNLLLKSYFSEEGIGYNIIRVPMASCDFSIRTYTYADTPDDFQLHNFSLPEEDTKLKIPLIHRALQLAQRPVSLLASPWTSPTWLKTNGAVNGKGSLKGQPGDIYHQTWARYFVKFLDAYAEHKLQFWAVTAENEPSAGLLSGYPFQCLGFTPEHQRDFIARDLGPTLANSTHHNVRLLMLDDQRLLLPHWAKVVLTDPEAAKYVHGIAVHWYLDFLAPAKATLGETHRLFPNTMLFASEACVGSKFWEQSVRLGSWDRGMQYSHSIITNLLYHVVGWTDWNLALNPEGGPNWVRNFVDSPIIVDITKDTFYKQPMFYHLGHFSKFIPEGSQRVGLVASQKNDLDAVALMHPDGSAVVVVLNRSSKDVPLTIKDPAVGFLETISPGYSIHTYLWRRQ

Assay [17] deals with Cytochrome P450 3A4 (Homo sapiens) (UniProt P08684). Kind of assay: qHTS Assay for Activators of Cytochrome P450 3A4 (AID 885). Further: nearly all actives have a fitted effect of over 65% in size. In outline: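 Using 20nM recombinant human CYP3A4 in potassium phosphate (200mM), substrate Luciferin-PPXE at 25uM, luminescent luciferin detection followed a 60-min RT NADPH reaction; data scaled to 57 uM ketoconazole.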
Cytochrome P450 3A4 (Homo sapiens), sequence (P08684 whole entry, looked up): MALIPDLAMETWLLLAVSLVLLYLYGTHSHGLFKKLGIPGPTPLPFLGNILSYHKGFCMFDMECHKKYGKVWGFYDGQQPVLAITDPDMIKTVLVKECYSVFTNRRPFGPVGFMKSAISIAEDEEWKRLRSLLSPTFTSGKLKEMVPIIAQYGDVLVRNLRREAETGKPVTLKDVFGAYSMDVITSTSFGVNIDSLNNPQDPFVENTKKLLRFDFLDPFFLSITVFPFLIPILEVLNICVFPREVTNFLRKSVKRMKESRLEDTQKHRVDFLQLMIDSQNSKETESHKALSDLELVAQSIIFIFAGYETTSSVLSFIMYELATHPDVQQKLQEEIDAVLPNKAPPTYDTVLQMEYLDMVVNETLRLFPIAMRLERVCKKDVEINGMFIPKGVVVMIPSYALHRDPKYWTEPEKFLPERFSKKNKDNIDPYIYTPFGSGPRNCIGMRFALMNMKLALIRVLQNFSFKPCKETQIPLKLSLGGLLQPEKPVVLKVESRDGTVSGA
In assay [18] the target is Cytochrome P450 2C19 (Homo sapiens) (UniProt P33261). Put plainly: qHTS Assay for Inhibitors and Substrates of Cytochrome P450 2C19 (AID 899). Further: on the % scale 0 is the no-effect control and ±100 the full control effect; nearly all actives have a fitted effect of over 60% in size. Summed up:
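Human CYP2C19 (5nM) with Luciferin-H EGE at 10uM (its KM) in 50mM KPO4 was preincubated with compound for 10 min at 37C. NADPH regeneration started a 60 min 37C reaction. Luciferin was read by luminescence, normalized to 57uM ketoconazole.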

Assay [19] in a line: Cell Viability qHTS for small molecule stabilizers of the endoplasmic reticulum resident proteome (AID 1508629).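 Further: compound exposure about 46 h in total before the viability read.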 Further: potency means the concentration at half of the fitted maximal effect. The following applies: cell viability counter-screen, 100 nM thapsigargin for final 4 h.
Assay [20] is described as follows: Confirmation and Secondary Assay for Modulators of Hemoglobin Beta Chain Splicing at IVS2 654 locus (AID 910). Further: % of control where 0% means no effect. Summed up:
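HeLa cells stably carrying EGFP interrupted by mutant beta-globin IVS2-654 intron (CMV-driven) were treated with compound for 2 days at 37C; corrected splicing was scored as total peak GFP intensity per well (488 nm excitation, 500-520 nm emission).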

A short description of assay [21]: qHTS Assay for Identification of Small Molecule Agonists for Hypoxia Response Element Signaling Pathway (AID 914; active means well fitted activation curve with a large enough effect in the signal ratio, with a control signal flat, not every such curve was filed as active; the % refers to the signal ratio; further: % of control where 0% means no effect). The following applies: ME-180 (cervical carcinoma) HRE-bla reporter, beta-lactamase ratio, CoCl2, 17 h; activation: stronger effect = higher value. In outline: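 HRE-bla ME-180 cells, overnight plating in Opti-MEM with 0.5% dialyzed FBS; cpd titration + EC50 CoCl2, 17 h, 37 degrees Celsius; CCF4 2.5 h RT; 460/530 nm ratio; AC50.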

The nature of assay [22]: Confirmation and Secondary Assay for Modulators of Hemoglobin Beta Chain Splicing at IVS2 705 locus (AID 930).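 Further: HeLa cells stably expressing the EGFP-705 splicing reporter; GFP fluorescence per well restored by corrected splicing of the IVS2-705 intron in EGFP; % of control where 0% means no effect.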 In outline:
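Read-out: total peak GFP fluorescence per well (488 nm excitation, 500-520 nm emission) by laser-scanning cytometry. Cells: HeLa EGFP-705 splicing reporter, 2 days compound exposure in Optimem/2% FCS.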

The mark [23] stands for this setting: measured here: cell count channel max response.
Where [24] appears, read: measured here: lipid channel max response.

Inconclusive results are not listed. Activity calls are given as the source filed them. Unless noted, the call rests on the fitted dose curve; in most records, active means well fitted curve in the direction sought with a large enough effect; inconclusive means small, poorly fitted or top-dose-only effect, or another doubt; inactive means no such curve, though single readings can be large; an effect the other way counts as inactive or inconclusive. Where only a bound is given, the exact number is not on record here.

Glucocorticoid receptor (Homo sapiens), sequence (P04150 whole entry, looked up, the tested form may be a part): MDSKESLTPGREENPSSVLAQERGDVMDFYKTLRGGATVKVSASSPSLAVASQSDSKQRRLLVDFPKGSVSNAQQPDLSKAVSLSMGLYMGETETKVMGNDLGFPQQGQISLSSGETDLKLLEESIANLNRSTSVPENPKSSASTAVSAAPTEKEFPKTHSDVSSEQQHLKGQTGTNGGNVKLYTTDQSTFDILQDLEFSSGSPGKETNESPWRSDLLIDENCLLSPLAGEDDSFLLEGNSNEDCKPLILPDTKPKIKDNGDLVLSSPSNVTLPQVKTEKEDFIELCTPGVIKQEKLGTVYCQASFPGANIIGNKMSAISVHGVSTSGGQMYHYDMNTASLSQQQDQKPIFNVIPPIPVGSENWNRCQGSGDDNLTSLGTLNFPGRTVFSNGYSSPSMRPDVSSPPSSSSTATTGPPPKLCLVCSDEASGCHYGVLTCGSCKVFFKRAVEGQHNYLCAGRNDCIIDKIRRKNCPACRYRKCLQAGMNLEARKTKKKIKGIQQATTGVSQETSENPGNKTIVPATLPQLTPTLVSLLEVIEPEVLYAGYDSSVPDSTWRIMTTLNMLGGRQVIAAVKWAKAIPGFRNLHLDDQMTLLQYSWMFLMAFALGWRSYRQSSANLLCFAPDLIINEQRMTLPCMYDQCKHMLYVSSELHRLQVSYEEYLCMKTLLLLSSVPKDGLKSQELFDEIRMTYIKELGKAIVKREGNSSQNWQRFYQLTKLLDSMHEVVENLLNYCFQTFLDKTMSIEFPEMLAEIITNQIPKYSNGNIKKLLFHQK
Ubiquitin carboxyl-terminal hydrolase 1 (Homo sapiens), sequence (O94782 whole entry, looked up): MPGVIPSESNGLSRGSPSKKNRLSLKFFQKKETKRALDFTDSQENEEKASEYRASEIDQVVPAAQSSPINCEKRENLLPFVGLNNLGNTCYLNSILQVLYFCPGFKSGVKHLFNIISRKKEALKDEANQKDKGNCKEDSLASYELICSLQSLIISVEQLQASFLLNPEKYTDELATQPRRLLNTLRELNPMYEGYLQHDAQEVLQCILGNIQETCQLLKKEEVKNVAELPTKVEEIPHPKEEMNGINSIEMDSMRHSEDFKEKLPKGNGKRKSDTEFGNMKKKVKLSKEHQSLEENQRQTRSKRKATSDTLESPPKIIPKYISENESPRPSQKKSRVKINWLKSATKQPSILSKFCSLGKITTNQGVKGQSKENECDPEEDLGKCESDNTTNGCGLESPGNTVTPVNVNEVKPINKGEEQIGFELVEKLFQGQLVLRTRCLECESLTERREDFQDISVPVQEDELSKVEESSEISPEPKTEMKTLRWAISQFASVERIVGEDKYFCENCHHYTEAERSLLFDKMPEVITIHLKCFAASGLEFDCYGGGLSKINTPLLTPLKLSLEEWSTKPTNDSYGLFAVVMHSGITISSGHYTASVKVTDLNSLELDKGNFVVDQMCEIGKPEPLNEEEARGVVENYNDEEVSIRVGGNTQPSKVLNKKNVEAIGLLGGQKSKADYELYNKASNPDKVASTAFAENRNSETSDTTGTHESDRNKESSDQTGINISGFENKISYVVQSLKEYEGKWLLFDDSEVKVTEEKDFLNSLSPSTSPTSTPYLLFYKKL
3',5'-cyclic-AMP phosphodiesterase 4B (Homo sapiens), sequence (Q07343 whole entry, looked up): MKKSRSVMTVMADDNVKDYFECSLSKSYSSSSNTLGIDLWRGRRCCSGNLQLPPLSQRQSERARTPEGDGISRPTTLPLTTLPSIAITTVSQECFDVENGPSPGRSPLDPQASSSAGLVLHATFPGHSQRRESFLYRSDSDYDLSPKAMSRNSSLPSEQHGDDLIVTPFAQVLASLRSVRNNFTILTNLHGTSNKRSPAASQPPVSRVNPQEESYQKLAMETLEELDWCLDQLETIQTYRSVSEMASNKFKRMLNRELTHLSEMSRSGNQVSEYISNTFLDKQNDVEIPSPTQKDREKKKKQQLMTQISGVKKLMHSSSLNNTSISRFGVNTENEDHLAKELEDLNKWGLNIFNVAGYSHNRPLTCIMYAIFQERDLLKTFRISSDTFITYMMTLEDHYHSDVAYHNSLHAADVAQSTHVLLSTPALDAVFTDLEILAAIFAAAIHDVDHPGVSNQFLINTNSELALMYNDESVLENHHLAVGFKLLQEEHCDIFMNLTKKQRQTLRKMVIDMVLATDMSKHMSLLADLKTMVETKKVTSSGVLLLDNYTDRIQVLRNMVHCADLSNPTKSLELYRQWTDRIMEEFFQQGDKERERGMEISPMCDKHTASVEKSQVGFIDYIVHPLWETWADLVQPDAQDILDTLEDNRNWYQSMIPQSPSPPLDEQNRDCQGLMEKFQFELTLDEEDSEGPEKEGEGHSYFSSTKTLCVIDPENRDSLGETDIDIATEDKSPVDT
Cytochrome P450 2C19 (Homo sapiens), sequence (P33261 whole entry, looked up): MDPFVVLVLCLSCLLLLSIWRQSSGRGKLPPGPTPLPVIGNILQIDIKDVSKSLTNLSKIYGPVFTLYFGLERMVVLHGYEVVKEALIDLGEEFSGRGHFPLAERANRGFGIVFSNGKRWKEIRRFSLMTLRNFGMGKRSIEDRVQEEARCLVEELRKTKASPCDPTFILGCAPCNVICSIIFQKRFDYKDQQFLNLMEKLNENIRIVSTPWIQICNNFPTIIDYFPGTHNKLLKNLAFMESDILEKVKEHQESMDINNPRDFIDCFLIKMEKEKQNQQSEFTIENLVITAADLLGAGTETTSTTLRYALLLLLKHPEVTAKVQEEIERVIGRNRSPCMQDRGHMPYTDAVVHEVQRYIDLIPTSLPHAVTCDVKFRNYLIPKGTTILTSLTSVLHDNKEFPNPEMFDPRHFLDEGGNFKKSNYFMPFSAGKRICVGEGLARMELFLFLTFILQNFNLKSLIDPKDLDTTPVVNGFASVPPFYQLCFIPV

Consider `COc1ccc(-n2c(=O)c(-c3cccc(C#N)c3)nc3cnc(N4CCNCC4)nc32)cc1`, for which the activity change, negative = inhibition in assay [1] is 6.83% (inactive); in [3], 5.29% (inactive); in assay [9], 9.59% (inactive). Also, the Potency in assay [2] is 15.8 µM (active); in assay [5], > 9.22 µM (inactive); in assay [6], > 46 µM (inactive); in assay [15] it was 25.1 µM (active). Moreover, the activity, negative = inhibition in assay [4] was 13.3% (inactive). In addition, in [7], the call was inactive. The Potency entry in assay [8], in assay [10], in assay [11], in assay [12], in assay [13] and in assay [14] was “inactive” each time. Moreover, the max response in [9] (setting [23]) is 24%; in [9] (setting [24]), 29.5%.
For `O=c1c(-c2ccc(F)cc2)nc2cnc(N3CCNCC3)nc2n1-c1ccccc1`, the Potency was > 11.4 µM (inactive) in assay [16], 10 µM (active) in assay [2] and > 46 µM (inactive) in [6]. For the same molecule, the Potency result in assay [8], in assay [17], in assay [18], in assay [10], in assay [11] and in [12] was “inactive” each time. In addition, the Potency entry in assay [13], in assay [14] and in assay [15] was “inactive” in each case. Besides, in assay [9], the activity change, negative = inhibition is 6.93% (inactive). The results for the max response in assay [9] (setting [23]), in assay [9] (setting [24]) and in assay [19] were 19.9%, 25.6% and -15.9% (inactive), respectively.
On to `COc1ccc(-c2nc3cnc(N4CCNCC4)nc3n(-c3ccc(OC)cc3)c2=O)cc1`, for which the Potency was > 11.4 µM (inactive) in assay [16], > 9.22 µM (inactive) in assay [5], > 46 µM (inactive) in assay [6] and 25.1 µM (active) in [19]. Also, the call in assay [7] was inactive. The Potency result in [8], in assay [10], in assay [11], in [12], in [13] and in [14] was “inactive” in each case. Besides, in [15], the Potency result was “inactive”. In addition, the activity change, negative = inhibition in assay [9] is 1.3% (inactive). The figures for the max response in assay [9] (setting [23]) and in assay [9] (setting [24]) were 15% and 15.1%, respectively.
Consider `Cc1nc2cnc(N3CCNCC3)nc2n(Cc2ccc(F)cc2)c1=O`, for which the Potency in [16] was > 11.4 µM (inactive); in [2] it was 12.6 µM (active); in [5], > 9.22 µM (inactive); in assay [6] it was > 46 µM (inactive); in assay [15], 20 µM (active). Besides, the figures for the activity change, negative = inhibition in assay [1], in assay [3] and in assay [9] were 7.46% (inactive), -14.9% (inactive) and 2.97% (inactive), respectively. Besides, the activity, negative = inhibition in assay [4] is 7.66% (inactive). In [7], the molecule was classed as inactive. In addition, the Potency entry in assay [17], in assay [18] and in assay [14] was “inactive” in each case. Moreover, the results for the max response in assay [9] (setting [23]), in assay [9] (setting [24]) and in [19] were 14.9%, 19.5% and 11.4% (inactive), respectively.
With `O=C(Nc1cccc(F)c1)N1CCC2(CC1)CCN(S(=O)(=O)c1ccccc1)CC2`, the Potency is > 11.4 µM (inactive) in [16] and > 46 µM (inactive) in assay [6]. In addition, the activity change, negative = inhibition is -14.1% (inactive) in assay [1], 11.4% (inactive) in assay [3] and -0.528% (inactive) in [9]. Moreover, the activity, negative = inhibition in assay [4] was -8.13% (inactive). Besides, the molecule was classed as inactive in [7]. Besides, the Potency result in assay [8], in assay [14] and in [15] was “inactive” in each case. Moreover, the results for the max response in [9] (setting [23]), in [9] (setting [24]) and in assay [19] were 0.271%, 1.82% and 3.59% (inactive), respectively.
Take `Clc1ccccc1-c1nc(N2CCNCC2)c2ccccc2n1`: the Potency was > 11.4 µM (inactive) in assay [16]; 2.51 µM (active) in assay [2]; > 46 µM (inactive) in [5]; > 46 µM (inactive) in assay [6]; 12.6 µM (active) in assay [15]. In addition, the figures for the activity change, negative = inhibition in [1], in assay [3] and in [9] were -2.1% (inactive), -0.528% (inactive) and 3.77% (inactive), respectively. Also, in assay [4], the activity, negative = inhibition was 9.64% (inactive). Moreover, the molecule was classed as inactive in assay [7], in assay [20] and in [22]. The Potency result in [8], in assay [17], in assay [13] and in assay [14] was “inactive” in each case. The activation in assay [21] is 16.5% (inactive). In addition, the max response in assay [9] (setting [23]) is 7.62%; in assay [9] (setting [24]), 12%.

For the origin of these results see PubChem BioAssay (NCATS).
